# The source made the active and inactive calls.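 How the source made its calls: active means calcium signal above 60% of the peak acetylcholine response at the M5 receptor, called a positive modulator; inactive means the rest.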
# Target: Muscarinic acetylcholine receptor M4 (Homo sapiens) (UniProt P08173)
# Test: off-target M4 muscarinic potentiation – cell-based, CHO-K1 hM4/Gqi5, Fluo-4 calcium flux, ACh EC20, counter-screen for M5 PAM project (AID 743101)
# Conditions: Fluo-4, ACh EC20, at 30 µM (top of the series)
# Chain of Muscarinic acetylcholine receptor M4 (Homo sapiens) (P08173 whole entry, looked up): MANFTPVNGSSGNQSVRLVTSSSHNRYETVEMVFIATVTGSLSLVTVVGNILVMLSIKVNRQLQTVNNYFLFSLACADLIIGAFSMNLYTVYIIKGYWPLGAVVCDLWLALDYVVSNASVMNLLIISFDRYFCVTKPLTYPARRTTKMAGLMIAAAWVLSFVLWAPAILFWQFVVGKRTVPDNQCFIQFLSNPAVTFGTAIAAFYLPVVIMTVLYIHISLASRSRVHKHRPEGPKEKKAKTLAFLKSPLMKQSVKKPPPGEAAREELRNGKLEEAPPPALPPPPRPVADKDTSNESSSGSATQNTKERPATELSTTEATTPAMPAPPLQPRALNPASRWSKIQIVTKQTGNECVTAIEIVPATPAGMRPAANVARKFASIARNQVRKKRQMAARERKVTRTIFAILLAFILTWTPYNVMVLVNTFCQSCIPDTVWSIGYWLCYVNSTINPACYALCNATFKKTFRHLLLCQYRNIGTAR
row,SMILES,outcome
1,CCN(Cc1ccccc1)C(=O)C1CCN(S(=O)(=O)c2ccc3[nH]ncc3c2)CC1,inactive
2,CCN(Cc1ccccc1C(F)(F)F)C(=O)C1CCN(S(=O)(=O)c2ccc3[nH]ncc3c2)CC1,inactive
3,CCN(C(=O)C1CCN(S(=O)(=O)c2ccc(OC)cc2)CC1)[C@H](C)c1ccccc1,inactive
4,CCN(Cc1ccccc1)C(=O)C1CCN(S(=O)(=O)c2ccc3cn[nH]c3c2)CC1,inactive
5,CCN(Cc1ccccc1Cl)C(=O)C1CCN(S(=O)(=O)c2ccc3[nH]ncc3c2)CC1,inactive
6,CCN(C(=O)C1CCN(S(=O)(=O)c2ccc(-n3cccn3)cc2)CC1)[C@H](C)c1ccccc1,inactive
7,CCN(Cc1ccccc1)C(=O)C1CCN(S(=O)(=O)c2ccc3c(c2)OCCO3)CC1,inactive
8,CCN(Cc1ccccc1C(F)(F)F)C(=O)C1(F)CCN(S(=O)(=O)c2ccc3[nH]ncc3c2)CC1,inactive
9,CCCN(Cc1ccccc1C(F)(F)F)C(=O)C1CCN(S(=O)(=O)c2ccc3[nH]ncc3c2)CC1,inactive
10,CCN(Cc1ccccc1C(F)(F)F)C(=O)C1CCN(S(=O)(=O)c2ccc3cn[nH]c3c2)CC1,inactive
11,CCN(C(=O)C1CCN(S(=O)(=O)c2ccc3[nH]ncc3c2)CC1)[C@H](C)c1ccccc1,inactive

# Source: PubChem BioAssay AID743101 (Vanderbilt Specialized Chemistry Center, 2013)
